Data: PubChem BioAssay
Values joined by “and” are separate entries in the source; they are usually repeats but may differ in a detail not shown here. Equal values may be shown once. Inconclusive results are not listed. Where a structure was tested more than once in an assay, its records may differ in their call. Active and inactive are the calls of the source.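 How the source made its calls, unless noted: active means mean z-score across replicates of 1.96 or higher in either the MELAS or the Rieske mutant cell line; inactive means the rest.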

Assays:
[1] = SU-DIPG-VI glioma cell viability, MIPE4.0 library, CellTiter-Glo luminescence, qHTS (AID 1347066; cut-off not given, nearly all actives have AC50 up to about 30 µM;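 further: cells exposed to compound for 48 hours before readout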); settings: CellTiter-Glo ATP luminescence
[2] = sensitizers of A549 cells to miR-34 induction, primary screen, imaging, A549 dox-inducible miR-34, nuclei and caspase counts (AID 1347080;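 active means compounds whose cell count with miR-34 switched on is under 0.7 times the count with it off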); settings: A549 miR-34 inducible, Hoechst nuclei count, 48 h
[3] = survival rescue of mitochondrial mutant cells in low glucose, primary screen, MELAS cybrids, Rieske KO mouse fibroblasts, CellTiter-Glo (AID 1508586);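 further: z relative to plate mean and SD of compound and empty wells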
[4] = molecular target: Mitogen-activated protein kinase 7 (Homo sapiens) (UniProt Q13164); experiment: ERK5 transactivation activators in reporter cells, primary screen, cell-based, HTS (AID 1508626;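 active means luciferase signal above three times the same-plate solvent-only control wells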;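 further: luciferase driven by Gal4-ERK5 fusion binding five Gal4 sites before minimal TATA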); settings: HeLa Gal4-ERK5 transactivation, 18 h, at 5 µM, stronger effect = higher value
[5] = phospholipid biosynthesis inhibitors in animal cells, primary screen, cell-based, LOPAC library, screen 4 (AID 1347384; call rule not given here); settings: phospholipid biosynthesis inhibition screen, at 10 µM
[6] = molecular target: NAD(+) hydrolase SARM1 (Homo sapiens) (UniProt Q6SZW1); experiment: SARM1 TIR NADase inhibitors, cell lysate, NAD-Glo luminescence (AID 1508614;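 active means compound whose remaining NAD level is above about 45 nM, limit read from the data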); settings: SAM-TIR HEK293T lysate NADase, at 1 µM, stronger effect = higher value
[7] = viability rescue of complex I mutant cybrids, primary screen, cell-based, galactose medium, ATP luminescence (AID 1645843;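 active means z-score of at least 1.8 in each of two replicates, scored against plate mean and spread of sample wells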;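 further: positive z means more ATP and so rescue of galactose-driven cybrid death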); settings: complex I mutant cybrid cells, 72 h, stronger effect = higher value
[8] = LFS_MB_P medulloblastoma growth inhibition, cell-based, chromothripsis tumors, cisplatin or BGB combos (AID 1671449; in the data active means inhibition above about 80%;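 further: cells exposed for 96 hours; 0% = vehicle DMSO and 100% = killing by high DMSO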); settings: LFS_MB_P medulloblastoma cells
[9] = HDN33 neuroblastoma growth inhibition, cell-based, chromothripsis tumors, cisplatin or BGB combos (AID 1671450; in the data active means inhibition above about 80%;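 further: cells exposed to compound for four days; 0% = vehicle DMSO and 100% = cell killing by high DMSO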); settings: HDN33 neuroblastoma cells, stronger effect = higher value
[10] = ICB984 medulloblastoma cell growth inhibition, synergistic combos for chromothripsis tumors, cisplatin or BGB combos (AID 1671451; call rule not given here;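 further: cells exposed for 96 hours before readout; 0% = vehicle DMSO and 100% = killing by high DMSO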); settings: ICB984 medulloblastoma cells, drug combinations, stronger effect = higher value
[11] = LFS_MB_1R medulloblastoma cell growth inhibition, synergistic combos for chromothripsis tumors, cisplatin or BGB combos (AID 1671452; in the data active means inhibition above about 80%;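 further: cells exposed for 96 hours before readout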); settings: LFS_MB_1R medulloblastoma cells, stronger effect = higher value
[12] = HTB85 osteosarcoma cell growth inhibition, synergistic combos for chromothripsis tumors, BGB or cisplatin IC20 combos (AID 1671453; in the data active means inhibition above about 80%;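 further: cells exposed for 96 hours before readout; 0% = vehicle DMSO and 100% = high DMSO killing control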); settings: HTB85 osteosarcoma cells, drug combinations, stronger effect = higher value
[13] = CRL2098 osteosarcoma cell growth inhibition, synergistic combos for chromothripsis tumors, BGB or cisplatin IC20 combos (AID 1671454; in the data active means inhibition above about 80%;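 further: cells exposed for 96 h before readout; 0% = vehicle DMSO and 100% = killing by high DMSO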); settings: CRL2098 osteosarcoma cells, drug combinations, stronger effect = higher value
[14] = HD-MB03 medulloblastoma cell growth inhibition, synergistic combos for chromothripsis tumors, BGB or cisplatin IC20 combos (AID 1671455; in the data active means inhibition above about 83%;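 further: 0% = vehicle DMSO and 100% = high DMSO as cytotoxic control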); settings: HD-MB03 medulloblastoma cells, stronger effect = higher value
[15] = SU-DIPG-XXV glioma cell viability, MIPE5.0 library, qHTS (AID 1347068; cut-off not given, nearly all actives have IC50 up to about 30 µM)
[16] = stronger effect = lower value, cell number ratio, induced over uninduced
[17] = measured here: relative caspase fold change +Dox/-Dox
[18] = measured here: total cells with miR-34 induction, stronger effect = lower value
[19] = measured here: total cells without miR-34 induction
[20] = MELAS cybrid survival, CellTiter-Glo 48 h, stronger effect = higher value
[21] = Rieske KO mouse fibroblast survival, CellTiter-Glo 72 h
[22] = at 0.5 µM, stronger effect = higher value
[23] = measured here: combination with BGB IC20, at 0.005 µM
[24] = measured here: combination with BGB IC40, at 0.005 µM
[25] = measured here: combination with BGB IC40, at 0.05 µM
[26] = measured here: combination with cisplatin, at 0.5 µM, stronger effect = higher value
[27] = measured here: combination with cisplatin, at 5 µM, stronger effect = higher value
[28] = measured here: with BGB IC20 combination, at 0.5 µM
[29] = measured here: with cisplatin IC20 combination, at 0.5 µM
[30] = measured here: 5 uM single agent, at 5 µM
[31] = measured here: combination with cisplatin, at 0.5 µM
[32] = measured here: combination with cisplatin, at 5 µM
[33] = measured here: with BGB IC20, at 0.5 µM
[34] = measured here: with BGB IC20, at 5 µM
[35] = measured here: with cisplatin IC20, at 0.5 µM
[36] = measured here: with cisplatin IC20, at 5 µM
[37] = measured here: combination with BGB at IC20, at 0.5 µM
[38] = measured here: combination with cisplatin at IC20, at 0.5 µM
[39] = measured here: combo with BGB at IC20, at 0.5 µM
[40] = measured here: combo with cisplatin at IC20, at 0.5 µM

Sequence of NAD(+) hydrolase SARM1 (Homo sapiens) (Q6SZW1 whole entry, looked up): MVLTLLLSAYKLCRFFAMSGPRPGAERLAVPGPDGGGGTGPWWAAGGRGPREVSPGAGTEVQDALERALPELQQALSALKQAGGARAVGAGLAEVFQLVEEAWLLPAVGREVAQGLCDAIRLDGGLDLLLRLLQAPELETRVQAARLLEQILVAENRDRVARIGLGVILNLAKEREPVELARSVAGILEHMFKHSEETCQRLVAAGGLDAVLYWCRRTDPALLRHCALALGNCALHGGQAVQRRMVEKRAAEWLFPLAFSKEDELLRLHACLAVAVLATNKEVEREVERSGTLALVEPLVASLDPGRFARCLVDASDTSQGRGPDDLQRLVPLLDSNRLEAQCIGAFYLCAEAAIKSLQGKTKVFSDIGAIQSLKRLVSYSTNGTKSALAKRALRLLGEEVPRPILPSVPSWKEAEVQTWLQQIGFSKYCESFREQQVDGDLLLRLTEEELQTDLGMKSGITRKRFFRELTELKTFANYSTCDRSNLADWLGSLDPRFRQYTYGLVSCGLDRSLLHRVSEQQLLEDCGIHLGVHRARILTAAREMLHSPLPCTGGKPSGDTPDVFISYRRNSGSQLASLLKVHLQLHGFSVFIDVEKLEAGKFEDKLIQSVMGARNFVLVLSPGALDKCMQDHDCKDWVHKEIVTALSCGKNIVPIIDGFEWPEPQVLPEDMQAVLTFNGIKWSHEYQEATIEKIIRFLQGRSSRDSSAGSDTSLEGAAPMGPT
Sequence of Mitogen-activated protein kinase 7 (Homo sapiens) (Q13164 whole entry, looked up, the tested form may be a part): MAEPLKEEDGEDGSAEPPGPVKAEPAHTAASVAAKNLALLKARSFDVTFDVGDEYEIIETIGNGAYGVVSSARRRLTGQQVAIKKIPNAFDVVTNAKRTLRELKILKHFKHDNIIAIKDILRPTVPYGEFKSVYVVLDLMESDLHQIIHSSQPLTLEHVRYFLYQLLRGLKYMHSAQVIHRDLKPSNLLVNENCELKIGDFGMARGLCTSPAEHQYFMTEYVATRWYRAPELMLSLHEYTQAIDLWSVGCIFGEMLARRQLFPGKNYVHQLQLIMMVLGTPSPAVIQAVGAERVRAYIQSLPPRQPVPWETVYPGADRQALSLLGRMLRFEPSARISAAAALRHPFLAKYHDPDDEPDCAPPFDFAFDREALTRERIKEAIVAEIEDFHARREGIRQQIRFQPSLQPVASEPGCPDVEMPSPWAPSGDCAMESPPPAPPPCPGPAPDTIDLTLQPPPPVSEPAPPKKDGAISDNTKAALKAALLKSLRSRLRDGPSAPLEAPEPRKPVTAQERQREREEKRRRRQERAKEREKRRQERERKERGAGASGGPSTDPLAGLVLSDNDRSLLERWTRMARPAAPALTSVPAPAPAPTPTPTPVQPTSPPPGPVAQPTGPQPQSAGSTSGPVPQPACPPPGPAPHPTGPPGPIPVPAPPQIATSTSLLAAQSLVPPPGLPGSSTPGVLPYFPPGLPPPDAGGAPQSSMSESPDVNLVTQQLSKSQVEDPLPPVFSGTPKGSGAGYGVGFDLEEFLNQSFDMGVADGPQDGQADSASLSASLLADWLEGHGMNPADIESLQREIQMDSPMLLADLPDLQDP

In the case of `OC[C@H]1O[C@@H](Oc2ccc(O)cc2)[C@H](O)[C@@H](O)[C@@H]1O`, the outcome [1] is reported as “inactive”, the fold change [2, 16] is reported as 0.914 (inactive) and the fold change [2, 17] is reported as 0.569. The cell count [2, 18] was 9130, the cell count [2, 19] was 9990 and the z-score [3, 20] was 0.856 (inactive). For the same compound, the z-score [3, 21] was 0.44 and the luciferase signal [4] was 48 AU (inactive).
In the case of `O=C(c1ccc(F)cc1)C1CCN(CCn2c(=O)[nH]c3ccccc3c2=O)CC1`, the outcome [1] is reported as “inactive”, the outcome [5] is reported as “inactive” and the z-score [3, 20] is reported as -0.256 (inactive) and 0.859 (inactive) and 1.46 (inactive). The z-score [3, 21] was 0.928 and -0.102 and 0.875, the remaining NAD [6] was 10 nM (inactive) and the z-score [7] was 0.47 (inactive) and 0.155 (inactive) and 0.975 (inactive).
In the case of `COC(=O)Nc1nc2ccc(S(=O)c3ccccc3)cc2[nH]1` (configuration not stated), the outcome [1] is reported as “inactive”, the fold change [2, 16] is reported as 1 (inactive) and 0.95 (inactive) and 1.02 (inactive) and the fold change [2, 17] is reported as 0.565 and 3.46 and 0.832. The cell count [2, 18] was 5070 and 6690 and 5080, the cell count [2, 19] was 5050 and 7040 and 4970 and the z-score [3, 20] was -0.274 (inactive) and -0.559 (inactive) and -0.178 (inactive). For the same compound, the z-score [3, 21] was 0.754 and 0.142 and 0.645, the remaining NAD [6] was 10 nM (inactive) and the z-score [7] was -0.185 (inactive).
With `Cc1ccnc2c1NC(=O)c1cccnc1N2C1CC1` the outcome [1] was “inactive”, the fold change [2, 16] was 0.867 (inactive) and 0.916 (inactive) and 0.818 (inactive) and the fold change [2, 17] was 1 and 1.53 and 1.78. For the same compound, the cell count [2, 18] was 8040 and 8950 and 7970, the cell count [2, 19] was 9270 and 9770 and 9750 and the z-score [3, 20] was -0.331 (inactive) and -0.443 (inactive). For the same compound, the z-score [3, 21] was 0.346 and -0.451, the remaining NAD [6] was 10 nM (inactive) and the z-score [7] was 0.47 (inactive). For the same compound, the inhibition [8, 22] was 65.5% (inactive), the inhibition [8, 23] was -14.8% and the inhibition [8, 24] was -23.6%. For the same compound, the inhibition [8, 25] was -7.3%, the inhibition [8, 26] was 96.2% and the inhibition [8, 27] was -8.68%. The inhibition ([9]; BGB combo, at 5 µM) was -9.4%, the inhibition ([9]; at 0.5 µM) was -11.8% (inactive) and the inhibition ([9]; cisplatin combo, at 5 µM) was 24.4%. For the same compound, the inhibition [9, 28] was -18.3%, the inhibition [9, 29] was 0.871% and the inhibition ([9]; single agent, at 5 µM) was -21.1%. For the same compound, the inhibition ([10]; BGB IC20 combo, at 0.005 µM) was 7.31%, the inhibition ([10]; BGB IC40 combo, at 0.005 µM) was -7.13% and the inhibition ([10]; BGB IC40 combo, at 0.05 µM) was -20.9%. For the same compound, the inhibition ([10]; at 0.5 µM) was -20.4% (inactive), the inhibition ([10]; cisplatin combo, at 0.05 µM) was -24.3% and the inhibition ([10]; cisplatin combo, at 0.5 µM) was -22.4%. For the same compound, the inhibition ([10]; cisplatin combo, at 5 µM) was -11%, the inhibition [10, 30] was -28.4% and the inhibition ([11]; at 0.5 µM) was -9.83% (inactive). It also gave an inhibition [11, 25] of -16.2%, an inhibition [11, 31] of 15.1% and an inhibition [11, 32] of 29.5%. For the same compound, the inhibition ([12]; at 0.5 µM) was -11.8% (inactive), the inhibition [12, 33] was -22.9% and the inhibition [12, 34] was 53.6%. For the same compound, the inhibition [12, 35] was -9.99%, the inhibition [12, 36] was -37.2% and the inhibition ([12]; single agent, at 5 µM) was -7.51%. The inhibition ([13]; at 0.5 µM) was -33.2% (inactive), the inhibition [13, 37] was -9.42% and the inhibition [13, 38] was -39.8%. The inhibition ([14]; at 0.5 µM) was -18.2% (inactive), the inhibition [14, 39] was -13% and the inhibition [14, 40] was -23.9%.
In the case of `CCn1cc(C(=O)O)c(=O)c2cc(F)c(N3CCNCC3)nc21`, the outcome [1] is reported as “inactive”, the fold change [2, 16] is reported as 0.955 (inactive) and 0.936 (inactive) and 0.839 (inactive) and the fold change [2, 17] is reported as 0.759 and 2.37 and 1.38. For the same compound, the cell count [2, 18] was 8750 and 11500 and 9060, the cell count [2, 19] was 9160 and 12300 and 10800 and the z-score [3, 20] was -0.278 (inactive) and 0.526 (inactive) and -0.113 (inactive). For the same compound, the z-score [3, 21] was 0.647 and 0.794 and 0.23, the remaining NAD [6] was 10 nM (inactive) and the luciferase signal [4] was 40 AU (inactive). The z-score [7] was -0.075 (inactive), the inhibition [8, 22] was 95.5% (active) and -29.1% (inactive) and the inhibition [8, 23] was -19.8% and -22.4%. The inhibition [8, 24] was -56.7% and 0.955%, the inhibition [8, 25] was -47.1% and -2.69% and the inhibition [8, 26] was 108% and -48.6%. The inhibition [8, 27] was -38.7% and -12%, the inhibition ([9]; BGB combo, at 5 µM) was -53.5% and -12.2% and the inhibition ([9]; at 0.5 µM) was -20.8% (inactive) and 3.72% (inactive). For the same compound, the inhibition ([9]; cisplatin combo, at 5 µM) was -17.5% and -19.5%, the inhibition [9, 28] was -36.2% and -5.94% and the inhibition [9, 29] was 4.58% and 5.43%. The inhibition ([9]; single agent, at 5 µM) was -41.7% and 2.78%, the inhibition ([10]; BGB IC20 combo, at 0.005 µM) was -24.2% and -17.5% and the inhibition ([10]; BGB IC40 combo, at 0.005 µM) was -20.3% and -26.8%. For the same compound, the inhibition ([10]; BGB IC40 combo, at 0.05 µM) was -25.4% and -9.4%, the inhibition ([10]; at 0.5 µM) was -21.1% (inactive) and -10.7% (inactive) and the inhibition ([10]; cisplatin combo, at 0.05 µM) was -31.9% and -9.4%. For the same compound, the inhibition ([10]; cisplatin combo, at 0.5 µM) was -30.1% and -9.09%, the inhibition ([10]; cisplatin combo, at 5 µM) was -14.7% and -13.9% and the inhibition [10, 30] was -13.9% and -18.7%. The inhibition ([11]; at 0.5 µM) was -40% (inactive) and 2.92% (inactive), the inhibition [11, 25] was -27.4% and 5.91% and the inhibition [11, 31] was -80.9% and -14.1%. The inhibition [11, 32] was -47.5% and -13.9%, the inhibition ([12]; at 0.5 µM) was -12.7% (inactive) and -3.77% (inactive) and the inhibition [12, 33] was 1.15% and -26.8%. For the same compound, the inhibition [12, 34] was -15.3% and -6.32%, the inhibition [12, 35] was -12.7% and 12.5% and the inhibition [12, 36] was -14.2% and -4.27%. The inhibition ([12]; single agent, at 5 µM) was 1.99% and -0.637%, the inhibition ([13]; at 0.5 µM) was -80.2% (inactive) and -23.4% (inactive) and the inhibition [13, 37] was -85.1% and -50.3%. For the same compound, the inhibition [13, 38] was -99.8% and 10.9%, the inhibition ([14]; at 0.5 µM) was -13.7% (inactive) and -3.13% (inactive) and the inhibition [14, 39] was -9.56% and -6.49%. For the same compound, the inhibition [14, 40] was -20.1% and 4.15%.
With `CC(C)(Sc1cc(C(C)(C)C)c(O)c(C(C)(C)C)c1)Sc1cc(C(C)(C)C)c(O)c(C(C)(C)C)c1` the outcome [1] was “inactive”, the outcome [15] was “inactive” and the fold change [2, 16] was 0.81 (inactive) and 0.886 (inactive) and 0.877 (inactive). For the same compound, the fold change [2, 17] was 1.96 and 0.704 and 3.16, the cell count [2, 18] was 8410 and 8070 and 11000 and the cell count [2, 19] was 10400 and 9110 and 12500. The z-score [3, 20] was -0.245 (inactive) and 0.14 (inactive), the z-score [3, 21] was -0.773 and -0.118 and the remaining NAD [6] was 10 nM (inactive). The luciferase signal [4] was 40 AU (inactive).
For `O=c1[nH]cnc2c1ncn2[C@H]1CC[C@@H](CO)O1`, the outcome [1] was “inactive”, the fold change [2, 16] was 0.88 (inactive) and 0.877 (inactive) and the fold change [2, 17] was 1.12 and 1.04. For the same compound, the cell count [2, 18] was 8250 and 10000, the cell count [2, 19] was 9380 and 11400 and the z-score [3, 20] was -0.8 (inactive) and -0.278 (inactive). For the same compound, the z-score [3, 21] was -0.19 and -0.4 and the z-score [7] was 0.385 (inactive).
